RORgamma inh: qHTS for inhibitors of ROR gamma transcriptional activity | actives 5.4% (n = 310,000) | Potency, µM (series often up to 53.6 µM), actives largely listed as inhibitors | AID 2551, 2010 | Drosophila S2 Gal4-RORgamma UAS-luciferase reporter, 20 h; further: nearly all actives have a fitted effect of over 60% in size
Target sequence (P51450 whole entry, looked up, the tested form may be a part): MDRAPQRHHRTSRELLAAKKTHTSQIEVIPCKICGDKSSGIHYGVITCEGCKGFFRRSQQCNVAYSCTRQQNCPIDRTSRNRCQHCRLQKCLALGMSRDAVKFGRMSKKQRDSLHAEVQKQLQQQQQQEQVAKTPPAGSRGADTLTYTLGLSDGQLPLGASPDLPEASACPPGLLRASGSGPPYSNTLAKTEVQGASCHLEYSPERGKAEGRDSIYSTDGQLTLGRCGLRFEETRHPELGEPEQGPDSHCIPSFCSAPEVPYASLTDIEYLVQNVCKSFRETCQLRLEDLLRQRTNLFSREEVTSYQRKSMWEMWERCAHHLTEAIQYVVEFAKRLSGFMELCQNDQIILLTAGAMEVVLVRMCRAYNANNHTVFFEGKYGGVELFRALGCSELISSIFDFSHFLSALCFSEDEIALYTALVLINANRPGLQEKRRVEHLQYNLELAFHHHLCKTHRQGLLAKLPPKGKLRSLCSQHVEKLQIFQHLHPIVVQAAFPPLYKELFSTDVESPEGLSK
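Read-out: Photinus luciferase luminescence; inhibitors lower reporter signal. Insect Schneider cells with Gal4-ROR gamma fusion under metallothionein promoter, UAS reporter; 700 uM final copper sulfate induction, 20 hr, ambient temperature.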
IL-1B inflam inh: qHTS for Inhibitors of Inflammasome Signaling: IL-1-beta AlphaLISA Primary Screen; THP-1 LPS/ATP IL-1B secretion, AlphaLISA, 16 h; active compounds read low; activity change, % at 57.5 µM; actives 4.7% (n = 360,000); AID 743279, 2014; in the data active means activity change below about -50%; inconclusive means mostly about -30% to -49%
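THP-1 cells pretreated 1 hr with compounds (up to 57.5 uM final), then stimulated with LPS (250 ng/mL final) plus ATP (1.25 mM final); secreted IL-1B measured by AlphaLISA after 16 hr, decreased signal indicating inhibition.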
DT40 TDP1 no CPT: qHTS for Inhibitors of human tyrosyl-DNA phosphodiesterase 1 (TDP1): qHTS in cells in absence of CPT. DT40 Tdp1-/- hTDP1 cells, no CPT, ATP luminescence, 48 h. Potency, µM (doses to about 46.2 µM), most hits filed as inhibitors. actives 15% (n = 420,000). AID 686978, 2013; further: nearly all actives have a fitted effect of over 55% in size
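Cells were dispensed at 400 per well, compounds added by pin tool, plates incubated ≥48 hr at 37 °C, then CellTiter-Glo added for 30 min at room temperature before luminescence reading. Line: DT40 Tdp1-/- complemented with hTDP1; camptothecin omitted.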
Gal4-VP16 FLuc: VP16 counterscreen qHTS for inhibitors of ROR gamma transcriptional activity; Drosophila S2 Gal4-VP16 UAS-luciferase, luminescence, 20 h; Potency, µM (doses to about 53.6 µM), most hits filed as inhibitors; actives 3.5% (n = 310,000);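 further: Gal4-VP16 expression switched on by copper sulfate through the metallothionein promoter; nearly all actives have a fitted effect of over 50% in size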
DT40 TDP1 CPT: qHTS for Inhibitors of human tyrosyl-DNA phosphodiesterase 1 (TDP1): qHTS in cells in presence of CPT; chicken DT40 Tdp1-/-;hTDP1 cells + 20 nM CPT, ATP luminescence, 48 h; actives 12% (n = 420,000); Potency, µM (highest dose often 46.2 µM), most hits filed as inhibitors; further: nearly all actives have a fitted effect of over 55% in size
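Cell growth measured by CellTiter-Glo luminescence after a minimum 48 h, 37 C compound exposure with 20 nM CPT in Tdp1-knockout DT40 cells stably expressing hTDP1, seeded 400/well; qHTS titration format.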
ELG1 repair inh: qHTS screen for small molecules that inhibit ELG1-dependent DNA repair in human embryonic kidney (HEK293T) cells expressing luciferase-tagged ELG1; Potency, µM (titrated, usually from 46.1 µM), most hits filed as inhibitors; actives 2.3% (n = 330,000); AID 504467, 2011; HEK293T ELG1-luciferase reporter, luminescence, 16 h; DNA damage induced by 5-fluorouridine; further: nearly all actives have a fitted effect of over 55% in size
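HEK293T cells expressing luciferase-tagged ELG1 (2,000/well) received 5-Fluorouridine plus compound or DMSO for 16 hr at 37 °C. Luciferase was read by ONE-Glo luminescence after 30 min at room temperature.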
Hits are given with their value. Hits are enriched below; roughly 21% of the tested compounds scored in any of these assays. Unless noted, the call rests on the fitted dose curve; in most records, active means well fitted curve in the direction sought with a large enough effect; inconclusive means small, poorly fitted or top-dose-only effect, or another doubt; inactive means no such curve, though single readings can be large; an effect the other way counts as inactive or inconclusive.

Results for O=C(/C=C/c1c(C(=O)O)[nH]c2cc(Cl)cc(Cl)c12)Nc1ccccc1 ?
RORgamma inh: inactive; Gal4-VP16 FLuc: inactive

How did CCn1c(=NC(=O)c2ccc(S(=O)(=O)N3CCOCC3)cc2)sc2cccc(OC)c21 do in these assays?
RORgamma inh: inactive; IL-1B inflam inh: inactive; DT40 TDP1 no CPT: 13µM; Gal4-VP16 FLuc: inconclusive; DT40 TDP1 CPT: 15µM; ELG1 repair inh: inconclusive

How did COc1cc(CNC2CCCCCCC2)cc(Cl)c1OCC(N)=O do in these assays?
RORgamma inh: inactive; IL-1B inflam inh: inactive; DT40 TDP1 no CPT: inactive; Gal4-VP16 FLuc: inactive; DT40 TDP1 CPT: inactive; ELG1 repair inh: inactive

How did O=C1NC[C@@H](c2ccccc2)OC(=O)[C@@H](Cc2ccc(F)cc2)CC/C=C/C[C@H]1CC(=O)N(CCO)Cc1ccccc1 do in these assays?
IL-1B inflam inh: inconclusive; DT40 TDP1 no CPT: 18.4µM; DT40 TDP1 CPT: 13µM; ELG1 repair inh: 13µM

Results for COc1ccc(NC(=O)c2c(NCc3cccs3)sc3c2CCCC3)c(OC)c1 ?
DT40 TDP1 no CPT: 16µM; DT40 TDP1 CPT: 16µM

What do the screens show for `Cc1ccc(NC(=O)CN(C)C(=O)COC(=O)[C@@H](NC(=O)c2ccccc2F)C(C)C)cc1`?
IL-1B inflam inh: inactive; DT40 TDP1 no CPT: inactive; DT40 TDP1 CPT: inactive; ELG1 repair inh: inactive

What do the screens show for `Cc1ccc(C(C[N+](=O)[O-])c2c(N)n(C)c(=O)n(C)c2=O)cc1` (stereo unspecified)?
RORgamma inh: 13µM; IL-1B inflam inh: inconclusive; DT40 TDP1 no CPT: 5.2µM; Gal4-VP16 FLuc: inconclusive; DT40 TDP1 CPT: 3.7µM; ELG1 repair inh: inactive

Results for O=C(Cn1cc(SCc2ccc(C(F)(F)F)cc2)c2ccccc21)N1CCCCCC1 ?
DT40 TDP1 no CPT: inconclusive; DT40 TDP1 CPT: 18.4µM

What do the screens show for `Cc1cccc(C(=O)NNC(=O)c2c(O)c3ccccc3n(C)c2=O)c1`?
RORgamma inh: inactive; IL-1B inflam inh: inactive; DT40 TDP1 no CPT: 29µM; Gal4-VP16 FLuc: inactive; DT40 TDP1 CPT: inconclusive; ELG1 repair inh: inactive

How did Cc1ccc(CNc2ncnc3c2cnn3-c2ccccc2)cc1 do in these assays?
RORgamma inh: inactive; IL-1B inflam inh: inactive; DT40 TDP1 no CPT: inactive; Gal4-VP16 FLuc: inactive; DT40 TDP1 CPT: inactive; ELG1 repair inh: inactive

How did Cc1cc(F)c(Nc2ncnc3cc(OCc4ccccc4)ccc23)cc1O do in these assays?
RORgamma inh: inactive; Gal4-VP16 FLuc: inactive

Results for O=c1cc(O)cc2n1CCC2 ?
IL-1B inflam inh: inactive; DT40 TDP1 no CPT: inactive; DT40 TDP1 CPT: inactive

How did Cn1c(=O)c(-c2ccccc2)nc2cnc(Oc3ccccc3)nc21 do in these assays?
RORgamma inh: inactive; DT40 TDP1 no CPT: inconclusive; Gal4-VP16 FLuc: inactive; DT40 TDP1 CPT: inactive

What do the screens show for `Cc1ccccc1OCC(=O)N/N=C/c1ccc(N2CCOCC2)o1`?
RORgamma inh: 14µM; IL-1B inflam inh: inconclusive; DT40 TDP1 no CPT: inconclusive; Gal4-VP16 FLuc: 6.3µM; DT40 TDP1 CPT: inconclusive; ELG1 repair inh: inconclusive

How did O=C(NCCc1ccccc1)C(=O)NCC1OCCN1S(=O)(=O)c1ccc2c(c1)OCCO2 (stereo unspecified) do in these assays?
RORgamma inh: inactive; IL-1B inflam inh: inactive; DT40 TDP1 no CPT: inactive; Gal4-VP16 FLuc: inactive; DT40 TDP1 CPT: inconclusive; ELG1 repair inh: inactive

Results for CC1(C(=O)NS(=O)(=O)c2ccc(Cl)cc2)CCN1C(=O)Cc1ccc(Cl)cc1Cl (stereo unspecified) ?
IL-1B inflam inh: inactive; DT40 TDP1 no CPT: inactive; DT40 TDP1 CPT: inactive

How did CCCN(C(=O)c1cc2c(=O)n(CC)c3ccccc3c2s1)c1ccccc1F do in these assays?
DT40 TDP1 no CPT: 6.51µM; DT40 TDP1 CPT: 8.2µM

What do the screens show for `COc1cccc([C@@H]2Oc3ccc(Br)cc3C[C@H]2OC(=O)NS(=O)(=O)c2ccc(C)cc2)c1`?
RORgamma inh: inactive; Gal4-VP16 FLuc: inactive

Results for CCC(Sc1nc2ccccc2c2nc(CCc3c(C)n[nH]c3C)nn12)C(=O)Nc1ccccc1F (stereo unspecified) ?
DT40 TDP1 no CPT: inactive; DT40 TDP1 CPT: inactive

What do the screens show for `COc1ccc(N2CCN(C(=O)Nc3cn(CC(C)C)c(=O)c4ccccc34)CC2)cc1`?
DT40 TDP1 no CPT: 14.6µM; DT40 TDP1 CPT: inactive

What do the screens show for `COC(=O)C1=CN(c2ccc(OC)cc2)C=C(C(=O)OC)C1c1cccc(F)c1`?
RORgamma inh: inconclusive; IL-1B inflam inh: inactive; DT40 TDP1 no CPT: inactive; Gal4-VP16 FLuc: inactive; DT40 TDP1 CPT: inactive; ELG1 repair inh: inconclusive

How did Cn1c(=O)[nH]c(=O)c2c1nc(N1CCN(CCO)CC1)n2Cc1ccccc1 do in these assays?
RORgamma inh: inactive; IL-1B inflam inh: inactive; DT40 TDP1 no CPT: inactive; Gal4-VP16 FLuc: inactive; DT40 TDP1 CPT: inactive; ELG1 repair inh: inactive

What do the screens show for `CC(C)C[C@H](NC(=O)c1nc[nH]c1C(=O)NCc1ccccc1)C(=O)OCc1ccccc1`?
RORgamma inh: 4.5µM; IL-1B inflam inh: inactive; DT40 TDP1 no CPT: inconclusive; Gal4-VP16 FLuc: 11µM; DT40 TDP1 CPT: inconclusive; ELG1 repair inh: inconclusive

Results for CCN(CC)S(=O)(=O)c1ccc(Nc2ccc(-c3ccc4c(c3)OCCO4)nn2)cc1 ?
RORgamma inh: inactive; IL-1B inflam inh: inactive; DT40 TDP1 no CPT: inconclusive; Gal4-VP16 FLuc: inactive; DT40 TDP1 CPT: 5.17µM; ELG1 repair inh: inconclusive

Results for CCOCCCNC(=O)c1cc2cc3cc(OC)ccc3nc2o1 ?
RORgamma inh: inactive; IL-1B inflam inh: inactive; DT40 TDP1 no CPT: inactive; Gal4-VP16 FLuc: inactive; DT40 TDP1 CPT: 16µM; ELG1 repair inh: inactive

How did Cc1sc2ncn(CC(=O)NCCCN3CCC(C)CC3)c(=O)c2c1S(=O)(=O)N1CCC(C)CC1 do in these assays?
RORgamma inh: inactive; IL-1B inflam inh: inactive; DT40 TDP1 no CPT: inactive; Gal4-VP16 FLuc: inactive; DT40 TDP1 CPT: inactive; ELG1 repair inh: inactive

What do the screens show for `Cc1nc2c3ccccc3nc(NNC(=O)CCC(=O)NCCC(C)C)n2n1`?
RORgamma inh: inactive; IL-1B inflam inh: inactive; DT40 TDP1 no CPT: inactive; Gal4-VP16 FLuc: inactive; DT40 TDP1 CPT: inactive; ELG1 repair inh: inactive

How did O=C1NC(=S)N(C(=O)c2ccc(F)cc2)/C1=C/c1ccccc1 do in these assays?
RORgamma inh: inactive; IL-1B inflam inh: inactive; DT40 TDP1 no CPT: 13µM; Gal4-VP16 FLuc: inactive; DT40 TDP1 CPT: 23µM; ELG1 repair inh: inactive

Results for COC(=O)[C@@]12CCCCN1[C@H](c1ccc(-c3cccc(Cl)c3)c(OC)c1)[C@@H]1C(=O)N(C)C(=O)[C@@H]12 ?
IL-1B inflam inh: inconclusive; DT40 TDP1 no CPT: 20.6µM; DT40 TDP1 CPT: inconclusive; ELG1 repair inh: inactive

Screens from PubChem.
